D2 PAM-1 – Beta-Arrestin HTS for Positive Allosteric Modulators of the Human D2 Dopamine Receptor: Potentiators | D(2) dopamine receptor (Homo sapiens), P14416 | DiscoveRx D2 beta-arrestin cells, luminescence, 90 min; 100% = 57 uM dopamine signal | 0.23% of 360,000 active | potentiation, % (concentration not given with the values); in the data active = potentiation above about 50%; inconclusive = mostly about 30% to 49%
Target sequence (P14416 whole entry, looked up): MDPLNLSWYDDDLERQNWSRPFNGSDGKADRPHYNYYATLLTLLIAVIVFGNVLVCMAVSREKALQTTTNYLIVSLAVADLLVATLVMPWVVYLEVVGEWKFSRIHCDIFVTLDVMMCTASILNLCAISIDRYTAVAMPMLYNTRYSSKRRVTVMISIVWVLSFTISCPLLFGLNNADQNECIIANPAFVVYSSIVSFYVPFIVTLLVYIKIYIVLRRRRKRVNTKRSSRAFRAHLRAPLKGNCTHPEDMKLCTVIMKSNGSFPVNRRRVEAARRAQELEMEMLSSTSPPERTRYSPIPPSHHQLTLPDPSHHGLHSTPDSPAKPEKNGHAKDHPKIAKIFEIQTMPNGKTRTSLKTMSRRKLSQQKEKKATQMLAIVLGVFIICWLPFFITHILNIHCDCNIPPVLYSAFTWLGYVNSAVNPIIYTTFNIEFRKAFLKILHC
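PathHunter D2 cells, attached overnight at 37 deg C, received compound in DMSO plus dopamine at EC20 (50 nM final) for 90 min at 37 deg C. Beta-arrestin recruitment was read as luminescence after 1 h with detection reagent at ambient temperature.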
D2 ag-1 – HTS Assay for Allosteric Agonists of the Human D2 Dopamine Receptor: Primary Screen for Agonists; D(2) dopamine receptor (Homo sapiens), P14416; HEK293 T-REx D2 cells, calcium flux agonist mode; activation, % at 2 µM; 0.53% of 340,000 active;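 active = activation over 3 SD above normal in the single-dose calcium agonist read, cut at about 30% in these data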
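Agonism is scored from calcium flux in a force-coupled, inducible HEK293 cell line expressing D2, read kinetically for 180 s after compound addition against dopamine controls.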
D2 ag-2 – Beta-Arrestin HTS for Positive Allosteric Modulators of the Human D2 Dopamine Receptor: Agonists | DiscoveRx PathHunter D2 beta-arrestin, luminescence, 90 min; 100% = 57 uM dopamine signal | D(2) dopamine receptor (Homo sapiens), P14416 | 0.084% of 360,000 active | activation, % (concentration not given with the values) | AID 624465, 2012; in the data active = activation above about 40%; inconclusive = between about 15% and that limit
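DiscoveRx PathHunter D2 beta-arrestin cells (2,100/well) attached overnight, then compound-stimulated 90 min at 37 C in HBSS/10 mM HEPES/0.1% Tween-20 buffer; beta-galactosidase complementation read by luminescence after 1 h at ambient temperature. Dopamine 57 uM final (EC100) as control.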
D2 antagonist – HTS Assay for Allosteric Antagonists of the Human D2 Dopamine Receptor: Primary Screen for Antagonists; AID 485344, 2010; HEK293 TREx D2 cells, calcium flux, dopamine EC80; inhibition, % at 10 µM; 2% of 340,000 active; in the data active = inhibition above about 30%; inactive = below that, where a call was filed
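Compounds are added to dye-loaded, induced HEK293 T-REx cells coupled to calcium release via D2; after a 3 min kinetic read an EC80 dopamine stimulus is given and fluorescence is recorded for 3 more min.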
D2 PAM-2 – HTS Assay for Positive Allosteric Modulators of the Human D2 Dopamine Receptor: Primary Screen for Potentiators; D(2) dopamine receptor (Homo sapiens), P14416; 0.34% of 340,000 active; potentiation, % at 10 µM; AID 485347, 2010; HEK293 T-REx D2, calcium flux, EC20 dopamine potentiation;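 active = potentiation over 3 SD above the plate norm, cut at about 30% in these data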
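Primary screen. Calcium kinetics in induced HEK293 T-REx D2 cells: compound pre-addition 180 s, EC20 dopamine, 180 s more.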
D3 ag – qHTS of D3 Dopamine Receptor Agonist: D3 Dopamine Receptor B-arrestin Agonist Confirmatory Assay; AID 720506, 2013; DiscoveRx D3 beta-arrestin cells, luminescence, 90 min; Potency, µM (doses to about 76.9 µM), most hits filed as activators; 4% of 2,300 active; shares compounds with D2 ag-1; also: nearly all actives have a fitted effect of over 70% in size
D2 ag-3 – qHTS of D3 Dopamine Receptor Agonist: D2 Dopamine Receptor B-arrestin Agonist Counterscreen. 5.9% of 2,300 active. DiscoveRx PathHunter D2 beta-arrestin, luminescence, 90 min; response scale: percent relative to full dopamine signal. shares compounds with D2 ag-1. AID 720507, 2013. Potency, µM (series often up to 76.9 µM), hits mostly activators; also: nearly all actives have a fitted effect of over 70% in size
Hits are given with their value; 0 = inactive; ? = inconclusive; - = no result given. A selection: hits, their analogues and other compounds. The true share with any hit is near 2.4%. Unless noted, calls follow the shape of the dose curve; as a rule, active = well fitted activation curve with a large enough effect; inconclusive = small, poorly fitted or top-dose-only effect; inactive = flat fitted curve, though single readings scatter.

SMILES	D2 PAM-1	D2 ag-1	D2 ag-2	D2 antagonist	D2 PAM-2	D3 ag	D2 ag-3
O=C(CSc1ccc2nnc(CCNS(=O)(=O)c3ccccc3)n2n1)Nc1ccccc1C(F)(F)F	-	0	-	-	0	-	-
COC(=O)c1sc2cccc(F)c2c1S(=O)(=O)Nc1cc(C)c(Cl)cc1OC	-	-	-	-	0	-	-
CC(C)COc1ccc(C(=O)Nc2cc(-c3ccccc3)no2)cc1	-	0	-	-	0	-	-
Cc1cc(=O)oc2cc(NC(=O)c3ccc(OC(F)F)cc3)ccc12	0	0	0	0	0	-	-
CN1CCN(C(=S)c2ccc(-c3cccc([N+](=O)[O-])c3)o2)CC1	0	0	0	0	0	-	-
Cc1cccc(C(=O)NC(=S)NCc2ccccc2)c1	0	-	0	-	-	-	-
CCCn1cc(SCC(=O)NC2CCCC2)c2ccccc21	0	0	0	0	0	0	0
COc1cccc(C(=O)O[C@H]2[C@H](Cc3ccccc3)NS(=O)(=O)[C@H]3C[C@@H]4C=C[C@]23O4)c1	0	-	0	-	-	-	-
CCCN(CC(=O)Nc1ccccc1C)C(=O)c1ccc2c(c1)OCO2	0	0	0	0	0	0	0
CC(C)/C=C/CN1CCC(Oc2ccc(C(=O)N3CCCC3)cc2)CC1	-	-	-	-	-	0	0
Cc1ccc(-n2nnnc2SCC(=O)c2c(N)n(C3CC3)c(=O)[nH]c2=O)c(C)c1	0	0	0	0	0	0	0
COc1cccc(NC(=O)CN(C)C(=O)c2ccc3c(c2)C(=O)N(CCC(C)C)C3=O)c1	0	0	0	0	0	0	0
CCOc1ccc(C(=O)C(CCC(CN(C)C)C(=O)c2ccc(OCC)cc2)CN(C)C)cc1 (configuration not stated)	0	0	0	37	0	0	0
CSc1c(CC(=O)Nc2ccccc2Cl)n(Cc2ccccc2)c2ccccc12	0	0	0	0	0	-	-
Cc1c(N=c2scc(-c3ccccc3)n2C)c(=O)n(-c2ccccc2)n1C	0	66	?	76	0	0	?
CN1CCc2c(sc(NC(=O)c3ccc(C(=O)c4ccccc4)cc3)c2C(N)=O)C1	0	69	0	37	0	0	0
Cn1c(=O)oc2cc(S(=O)(=O)N3CCCC(C(=O)NCc4ccc(F)cc4)C3)ccc21 (configuration not stated)	-	0	-	-	-	-	-
CC1=C(C(=O)OCc2ccc(C)cc2)C(c2cccc(F)c2F)CC(=O)N1 (configuration not stated)	-	0	-	-	0	-	-
COC(=O)c1c(NC(=O)Cc2coc3cc(C)ccc23)sc2c1CCCC2	-	0	-	-	0	-	-
COc1ccc(-c2nc(CN3CCN(C(=O)c4ccco4)CC3)c(C)o2)c(F)c1	0	61	?	0	0	?	?
O=C(CCCCCn1c(=O)c2sccc2n(Cc2ccc(Cl)cc2)c1=O)NCc1ccc2c(c1)OCO2	-	0	-	-	0	-	-
O=C(Nc1cccc(S(=O)(=O)N2CCCCC2)c1)c1ccc(OCC2CCCO2)cc1 (configuration not stated)	0	0	0	0	0	-	-
COc1ccc(C(=O)Nc2cccc3c2CCCC3)cc1	0	0	0	0	0	-	-
O=C(CN1CCc2ccccc2C1)Nc1cc(S(=O)(=O)N2CCOCC2)ccc1N1CCCC1	0	76	0	83	0	0	0
Cn1c(C(=O)O)c(CC(=O)NCC2COc3ccccc3O2)c2ccccc21 (configuration not stated)	0	0	0	42	0	0	?
CCCC(C)NC(=O)Cc1ccc(Br)cc1 (configuration not stated)	0	0	0	0	0	0	0
COc1ccc(-c2noc(CSc3nnc(-c4ccncc4)n3-c3ccc(OC)cc3)n2)cc1	-	0	-	-	-	-	-

Compound activity: PubChem BioAssay, National Center for Advancing Translational Sciences (NCATS)
